Source: PubChem
Calb FLC = C. albicans growth modulation with fluconazole; C. albicans CaCi-2 (fluconazole-resistant clinical isolate) + fluconazole, Alamar Blue growth, 48 h; growth inhibition, % (test concentration not listed); 300,000 compounds, 0.57% hits; AID 1979;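 active = growth inhibition above about 58% in most replicates, limit read from the data, passing the limit was not always enough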;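 also: all wells also contain fluconazole at 8 µg/ml as a sub-toxic cotreatment; 0% = median of DMSO wells and 100% = median of geldanamycin control wells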
Beta cell apopt = blocks beta cell apoptosis | INS-1E cytokine-induced death, ATP luminescence, 48 h; percent of positive-control rescue, neutral wells zero | protection from apoptosis, % (test concentration not listed) | 300,000 compounds, 0.8% hits;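 active = Every replicate reaches about 75%, or at least half do and their mean reaches it too, limit read from the data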;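 also: 0% = cytokine-treated negative control wells and 100% = positive control rescue; higher means more ATP so stronger rescue from cytokine killing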
CSC inhib = blocks cancer stem cells. inhibition, % at 7.5 µM. AID 2717. 300,000 compounds, 1.1% hits. cancer stem cell-like cells viability, luminescence; in the data active = inhibition above about 75%; tested in HMLE shEcad cells
Shn3 3UTR inh = Schnurri-3 reporter inhibition in Clone20 osteoblasts; Clone20 osteoblast Shn3 3'UTR firefly luciferase, 24 h; inhibition, % at 12.5 µM; 360,000 compounds, 0.52% hits; AID 588674;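 active = mean inhibition of at least 75% with every replicate also reaching 75%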;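 also: 0% = median of neutral control wells and 100% = pilot-screen positive control compound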
PfHsp90 yeast 2 = reduces growth (ATP signal) of yeast expressing P. falciparum Hsp90; S. cerevisiae expressing PfHsp90, BacTiter-Glo ATP, 48 h; yeast lacking PDR1 and PDR3 efflux regulators; inhibition, % at 9.4 µM; 310,000 compounds, 0.32% hits; AID 504621;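 active = every replicate shows inhibition above about 80%, whatever the replicate mean, limit read from the data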;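 also: 0% = DMSO neutral controls and 100% = 20 µM radicicol positive controls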
Starred values were filed as active, the others as inactive; ? = inconclusive; . = not tested or not shown. A selection: hits, their analogues and other compounds. The true share with any hit is near 2.2%.

SMILES	Calb FLC	Beta cell apopt	CSC inhib	Shn3 3UTR inh	PfHsp90 yeast 2
CC(C)Cn1c(O)c(N=NC(=O)c2cccc(S(=O)(=O)N3CCCCC3)c2)c2ccccc21	25	38	91*	26	25
O=C1N/C(=N\N=C\c2cccs2)SC1Cc1cccc(Cl)c1 (stereo not given)	-2	-4	63	12	-13
O=[N+]([O-])c1ccc(NN=Cc2ccc(O)cc2O)nc1	.	.	.	78	1
Cc1ccc(OCC(=O)NNC(=S)NC(=O)C2CC2)c(C)c1	103*	7	0	59	104*
N#C/C(=C(/O)c1ccccc1F)c1nc2cc(C(F)(F)F)ccc2s1	-2	-1	18	-53	15
Cc1csc(N/N=C/c2ccccn2)n1	-1	7	83*	48	1
CCOC(=O)N1CCN(C(=O)CSc2nc3c([nH]c4ccccc43)c(=O)n2CC)CC1	3	-1	4	21	10
Nc1nc(-c2ccccn2)nc(N)c1Cc1ccccc1F	21	20	-13	-6	-5
CC1OC2CC(=O)OC2C2=C1C(=O)c1c(O)cccc1C2=O (stereo not given)	.	.	.	94*	.
Cc1ccc(COc2ccc(Br)cc2/C=N/O)cc1	-1	-10	78*	-37	-15
FC(F)Sc1ccc(-n2cc(-c3ccc(Cl)cc3)[n+]3c2CCC3)cc1	-23	12	.	-20	2
Cc1cc(/C=C2\SC(=S)NC2=O)c(C)n1-c1cccc(O)c1	16	-1	1	-67	94*
O=C(CSCc1cccc(CSCC(=O)Nc2ccccc2)n1)Nc1ccccc1	111*	2	-24	-4	7
Cn1c(=O)c2c(ncn2CC(O)CNc2ccc(F)cc2)n(C)c1=O (stereo not given)	4	1	3	1	9
CC(C)C[C@H](NC(=O)c1nc[nH]c1C(=O)NC(c1ccccc1)c1ccccc1)C(=O)OC(C)(C)C	-6	36	97*	28	24
CC(C)(C)OC(=O)[C@H](Cc1ccccc1)NC(=O)c1[nH]cnc1C(=O)Nc1ccc(Cl)cc1	4	10	120*	32	21
COc1cc(/C=N/NC(=O)c2c(-c3ccccc3)noc2C)ccc1O	-3	-3	-6	-7	7
CCS(=O)(=O)c1ccc(N=Nc2ccc(O)c3ncccc23)c(OC)c1	?	.	.	95*	59
O=C(Nc1ccc(S(=O)(=O)N2CCN(Cc3ccccc3)CC2)cc1)c1cnccn1	13	44	-3	82*	-13
Cc1ccccc1OCc1nc2ccccc2c(=O)n1/N=C/c1c[nH]c2ccccc12	-16	7	12	-21	-14
Cc1nnc(-c2ccc(N3CCCCCC3)c([N+](=O)[O-])c2)o1	3	0	2	-45	8
COc1cc(C(=O)Oc2ccccc2/C=N/NC(=O)c2ccc(Cl)cc2Cl)cc(OC)c1OC	-3	92*	22	6	9
Cc1ccc2[nH]c(O)c(N=Nc3ccccc3[N+](=O)[O-])c2c1	.	.	.	-17	-14
O=C(Oc1c(CN2CCOCC2)cc(Cl)c2cccnc12)c1ccc(F)cc1	96*	83*	17	60	.
O=C(N/N=C/c1ccc([N+](=O)[O-])s1)C(O)c1ccccc1 (stereo not given)	54	94*	3	17	11
SMILES	Calb FLC	Beta cell apopt	CSC inhib	Shn3 3UTR inh	PfHsp90 yeast 2
Cc1ccc2[nH]c(C)c(/C=N/Nc3nc4ccccc4s3)c2c1	1	2	-15	-27	106*
CCOc1ccc(N2C(=O)CC(N(C)Cc3ccccc3)C2=O)cc1 (stereo not given)	0	0	0	8	-40
CC(=O)c1cccc(-c2ccnc3c2CC(C(=O)NCC2CCOCC2)O3)c1 (stereo not given)	.	.	.	-31	.
OCCC1CN(Cc2cccc(-n3cccn3)c2)CCN1Cc1ccccc1 (stereo not given)	9	-22	6	-2	6
CCCCCCc1cc2cc(C(=O)Nc3ccccc3)c(=O)oc2cc1O	-2	112*	100*	-12	4
O=C(NC(=S)NNC(=O)c1cc2ccccc2cc1O)c1ccco1	83*	30	25	10	.
COC(=O)c1ccc(COc2ccccc2/C=C(\C#N)C(=O)Nc2c(C)cccc2C)cc1	-1	107*	102*	-19	38
CCCCCc1ccc(-c2cn(CN3C(=O)c4ccccc4C3=O)nn2)cc1	-9	96*	5	6	9
COc1ccc(C(=O)Nc2cccc(/C=C/c3nc4ccccc4c(=O)[nH]3)c2)cc1	7	42	78*	-59	-11
O=C(COC(=O)CCc1c[nH]c2ccccc12)NCc1ccc2c(c1)OCO2	-9	.	0	-7	20
O=C(NCc1nnc(SCC(=O)N2CCN(c3ccccc3)CC2)o1)c1c(F)cccc1F	9	-4	11	-8	14
C[C@H]1CC[C@H]2C(=O)N3[C@H](c4ccccc4Br)[C@@H](C)CC[C@H]3C(=O)N2[C@@H]1c1ccccc1Br	-18	110*	54	.	.
